# Data from PubChem BioAssay (EPA / NIEHS).
# Several values for one entry are separate records, joined by “and”; a condition that tells them apart may be missing. Equal entries are not always repeated. Records with an inconclusive call do not appear. Some structures have more than one record in an assay (separate samples or runs), and their calls can disagree. Activity calls are given as the source filed them. How the source made its calls, unless noted: active means hit-call score of the fitted dose curve at least 0.9, where 1 is the maximum; inconclusive means response in the unintended direction; inactive means score below 0.9.
# Tests used:
# [1] = molecular target: Cellular tumor antigen p53 (Homo sapiens) (UniProt P04637); experiment: TOX21_p53_BLA_p2_ratio: Tox21 HCT-116 p53 Agonism Beta-lactamase Assay, Ratio, Phase 2 (AID 2283592)
# Method in brief: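 Gain-of-signal p53 agonism was scored from the beta-lactamase FRET ratio (460/530 nm, 405 nm excitation) in HCT116 cells treated 16 h at 37C, 5% CO2, with DMSO serving as negative control and baseline.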
# [2] = molecular target: Cellular tumor antigen p53 (Homo sapiens) (UniProt P04637); experiment: TOX21_p53_BLA_p3_ratio: Tox21 HCT-116 p53 Agonism Beta-lactamase Assay, Ratio, Phase 3 (AID 2283596)
# Method in brief: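 HCT116 p53-bla cells (4000/well) given compound in DMSO (217-fold dilution) after 5 h, incubated 16 h at 37C. CCF4-AM substrate 2 h at room temperature; 460/530 nm emission ratio, gain fitted against DMSO.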
# [3] = TOX21_p53_BLA_p4_viability: Viability Assessment in the Tox21 HCT-116 p53 Agonism Beta-lactamase Assay, Phase 4 (AID 2283597);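 further: hits lower the luminescence signal meaning cytotoxicity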
# Method in brief: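 Following a 16 h exposure at 37C, the treated HCT116 wells were first read for the FRET ratio. They were then lysed with CellTiter-Glo, and ATP luminescence was recorded after 30 min at room temperature.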
# [4] = molecular target: Cellular tumor antigen p53 (Homo sapiens) (UniProt P04637); experiment: TOX21_p53_BLA_p5_ratio: Tox21 HCT-116 p53 Agonism Beta-lactamase Assay, Ratio, Phase 5 (AID 2283599)
# Method in brief: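 HCT-116 p53-bla cells (4000/well) plated 5 h, dosed with compound (217-fold DMSO dilution) for 16 h at 37 C; CCF4-AM substrate 2 h at room temperature. Activity is the 460/530 nm emission ratio (405 nm excitation), fitted in gain-of-signal direction versus DMSO.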
# [5] = molecular target: Cellular tumor antigen p53 (Homo sapiens) (UniProt P04637); experiment: TOX21_p53_BLA_p4_ratio: Tox21 HCT-116 p53 Agonism Beta-lactamase Assay, Ratio, Phase 4 (AID 2283601)
# Method in brief: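 HCT-116 p53 beta-lactamase reporter cells (4000/well) preincubated 5 h, then compound (217-fold dilution of DMSO stock) for 16 h at 37C. CCF4-AM substrate added 2 h at room temperature; 460/530 nm emission ratio fitted upward versus DMSO.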
# [6] = molecular target: Thyroid hormone receptor alpha (Rattus norvegicus) + Thyroid hormone receptor beta (Rattus norvegicus) (UniProt P18113+P63059); experiment: TOX21_TR_LUC_GH3_Antagonist_Followup: Tox21 GH3 Thyroid Hormone Receptor Antagonism Luciferase Follow-Up Assay (AID 2283942)
# Method in brief: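 Antagonist mode: GH3 cells seeded 1,500/well, compounds at 15 concentrations (92 uM to 5nM final) plus T3 at 1.0 nM final, 24 h at 37C. Luciferase read with ONE-Glo after 30 min at room temperature.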
# [7] = molecular target: THRA (gene 7067) (UniProt P10827); experiment: TOX21_TRA_COA_Antagonist_Followup_ratio: Tox21 Thyroid Hormone Receptor alpha Antagonism through Coactivator Recruitment Follow-Up Assay, Ratio (AID 2283953)
# Method in brief: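 520:495 nm emission ratio (excitation 340 nm) reports fluorescein-SRC-2 peptide recruitment to GST-TRα LBD by TR-FRET with Tb anti-GST antibody. Values were normalized to DMSO (0%) and T3 control wells (100%); loss of signal indicated antagonism.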
# [8] = molecular target: THRB (gene 7068) (UniProt P10828); experiment: TOX21_TRB_BLA_Antagonist_Followup_ratio: Tox21 Thyroid Hormone Receptor beta Antagonism Beta-lactamase (BLA) Follow-Up Assay, Ratio (AID 2283958)
# Method in brief: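 HEK293T TRb-bla (GAL4 DBD + hTRβ LBD), 2% cs-FBS phenol red-free DMEM, 5 h attach; cpds 11-pt triplicate, 18 h 37C; CCF4-AM 2 h RT; 460/530 ratio vs DMSO; CellTiter-Glo viability same wells.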
# [9] = molecular target: THRB (gene 7068) (UniProt P10828); experiment: TOX21_TRB_COA_Antagonist_Followup_ratio: Tox21 Thyroid Hormone Receptor beta Antagonism through Coactivator Recruitment Follow-Up Assay, Ratio (AID 2283967)
# Method in brief: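 Cell-free TR-FRET: GST-TRb LBD (5.0 nM) with fluorescein-SRC-2 peptide (200 nM) and Tb anti-GST antibody (2 nM), 0.10% BSA. 520:495 nm emission ratio normalized to DMSO (0%) and T3 (100%).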
# [10] = molecular target: Retinoic acid receptor RXR-alpha (Homo sapiens) (UniProt P19793); experiment: TOX21_TR_RXR_BLA_Antagonist_Followup_ratio: Tox21 Thyroid Hormone Receptor beta Retinoid X Receptor alpha (RXRa) Antagonism Beta-lactamase (BLA) Follow-Up Assay, Ratio (AID 2283972)
# Method in brief: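 After 5 h attachment at 37C, HEK293T RXRa-bla cells (2,500/well, 2% charcoal-stripped FBS, no phenol red) received compounds at 11 concentrations in triplicate for 16 h. Beta-lactamase read as 460:530 nm ratio after 2 h RT substrate loading.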
# [11] = TOX21_TR_RXR_BLA_Antagonist_Followup_viability: Viability Assessment in the Tox21 Thyroid Hormone Receptor beta Retinoid X Receptor alpha (RXRa) Antagonism Beta-lactamase (BLA) Follow-Up Assay (AID 2283979)
# Method in brief: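 RXRa-bla HEK293T cells (2,500/well, phenol red-free DMEM, 2% charcoal-stripped FBS) were attached 5 h, then exposed to compounds at 11 concentrations in triplicate for 16 h at 37C. Viability measured by CellTiter-Glo ATP luminescence, bidirectional fitting versus DMSO.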
# [12] = TOX21_p53_BLA_p5_viability: Viability Assessment in the Tox21 HCT-116 p53 Agonism Beta-lactamase Assay, Phase 5 (AID 2283600)
# Method in brief: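 After the 460/530 nm beta-lactamase measurement, the wells received an ATP-detection luciferase reagent; signal was read 30 min later at RT. Compound treatment lasted 16 h on cells pre-incubated 5 h post-seeding.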
# [13] = TOX21_p53_BLA_p3_viability: Viability Assessment in the Tox21 HCT-116 p53 Agonism Beta-lactamase Assay, Phase 3 (AID 2283593);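 further: cells exposed to compound for 16 h before reading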
# Method in brief: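 HCT116 cells, 4000/well, dosed 5 h after plating by pin transfer (217-fold dilution from DMSO stock) and incubated 16 h at 37C, 5% CO2. Viability read as ATP luminescence with CellTiter-Glo after 30 min at room temperature.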
# [14] = CCTE_Harrill_HTTr_Viability_MCF7: CCTE's 6-hour Cell Viability Assessment for the High-Throughput Transcriptomics (HTTr) Platform, in MCF-7 cells cultured in DMEM + 10% fetal bovine serum, Harrill Lab (AID 2284010; active means hit-call score of the fitted dose curve at least 0.9, where 1 is the maximum; inactive means score below 0.9)
# Method in brief: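 Cells were dosed with chemicals in an eight-point dilution series, imaged 6 hours later for propidium iodide uptake, and the endpoint was analyzed by bidirectional fitting against DMSO as negative control.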
# [15] = CCTE_Harrill_HTTr_Apoptosis_MCF7: CCTE's 6-hour Apoptosis Assessment for the High-Throughput Transcriptomics (HTTr) Platform, in MCF-7 cells cultured in DMEM + 10% fetal bovine serum, Harrill Lab (AID 2284011; active means hit-call score of the fitted dose curve at least 0.9, where 1 is the maximum; inactive means score below 0.9)
# Method in brief: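 High-content imaging of CellEvent Caspase 3/7 Green signal follows a six-hour exposure, with eight concentrations per chemical. MCF-7 cells grown in DMEM plus 10% fetal bovine serum; activity fitted in both directions against DMSO.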
# [16] = CCTE_Harrill_HTTr_CellCount_MCF7: CCTE's Cell Proliferation Assessment for the High-Throughput Transcriptomics (HTTr) Platform, Harrill Lab (AID 2284012);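 further: count of Hoechst-stained nuclei per well by high-content imaging in MCF-7 cells; cells exposed to compound for six hours; intended direction is loss of nuclei count meaning fewer cells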
# Method in brief: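 Chemicals in eight-point dilution series are added to MCF-7 cells for six hours, nuclei are stained with Hoechst and imaged, and per-well nuclei counts are fitted in both directions relative to DMSO controls.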
# Cellular tumor antigen p53 (Homo sapiens), sequence (P04637 whole entry, looked up): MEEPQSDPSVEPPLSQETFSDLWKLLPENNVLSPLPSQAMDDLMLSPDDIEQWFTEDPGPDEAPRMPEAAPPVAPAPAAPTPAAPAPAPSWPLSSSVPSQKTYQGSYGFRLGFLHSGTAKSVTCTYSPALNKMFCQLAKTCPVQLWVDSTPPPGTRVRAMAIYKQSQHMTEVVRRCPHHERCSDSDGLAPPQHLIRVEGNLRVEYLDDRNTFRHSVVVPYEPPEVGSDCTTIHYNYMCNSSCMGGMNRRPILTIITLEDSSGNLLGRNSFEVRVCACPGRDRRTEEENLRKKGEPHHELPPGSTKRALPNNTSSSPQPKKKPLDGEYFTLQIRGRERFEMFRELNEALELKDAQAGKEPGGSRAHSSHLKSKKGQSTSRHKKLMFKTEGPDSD
# THRB (gene 7068), sequence (P10828 whole entry, looked up, the tested form may be a part): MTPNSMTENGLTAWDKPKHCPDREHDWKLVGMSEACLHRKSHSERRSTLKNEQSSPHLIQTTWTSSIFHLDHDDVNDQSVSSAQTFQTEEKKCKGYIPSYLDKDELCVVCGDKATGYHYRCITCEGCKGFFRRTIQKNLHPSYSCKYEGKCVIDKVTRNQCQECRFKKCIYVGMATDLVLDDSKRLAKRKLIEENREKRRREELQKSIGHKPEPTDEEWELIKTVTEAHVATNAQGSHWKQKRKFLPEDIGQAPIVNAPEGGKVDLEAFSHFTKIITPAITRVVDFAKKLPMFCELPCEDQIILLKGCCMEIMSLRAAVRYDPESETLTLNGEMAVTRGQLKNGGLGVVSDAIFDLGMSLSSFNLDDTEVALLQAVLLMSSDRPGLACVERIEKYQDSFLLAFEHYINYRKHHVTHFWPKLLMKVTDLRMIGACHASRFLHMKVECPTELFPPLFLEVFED
# THRA (gene 7067), sequence (P10827 whole entry, looked up, the tested form may be a part): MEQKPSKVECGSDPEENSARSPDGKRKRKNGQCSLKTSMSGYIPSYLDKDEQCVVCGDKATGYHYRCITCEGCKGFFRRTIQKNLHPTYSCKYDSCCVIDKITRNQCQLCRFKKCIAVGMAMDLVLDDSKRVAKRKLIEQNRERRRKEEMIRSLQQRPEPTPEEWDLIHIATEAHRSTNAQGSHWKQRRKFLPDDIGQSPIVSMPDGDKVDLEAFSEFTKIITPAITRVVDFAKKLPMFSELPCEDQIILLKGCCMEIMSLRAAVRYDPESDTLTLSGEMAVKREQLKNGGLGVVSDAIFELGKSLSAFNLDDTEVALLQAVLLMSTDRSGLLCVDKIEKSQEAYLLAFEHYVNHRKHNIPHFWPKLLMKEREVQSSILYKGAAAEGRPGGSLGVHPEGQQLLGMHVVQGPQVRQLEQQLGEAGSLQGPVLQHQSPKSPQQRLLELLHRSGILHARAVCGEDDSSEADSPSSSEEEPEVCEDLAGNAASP
# Retinoic acid receptor RXR-alpha (Homo sapiens), sequence (P19793 whole entry, looked up): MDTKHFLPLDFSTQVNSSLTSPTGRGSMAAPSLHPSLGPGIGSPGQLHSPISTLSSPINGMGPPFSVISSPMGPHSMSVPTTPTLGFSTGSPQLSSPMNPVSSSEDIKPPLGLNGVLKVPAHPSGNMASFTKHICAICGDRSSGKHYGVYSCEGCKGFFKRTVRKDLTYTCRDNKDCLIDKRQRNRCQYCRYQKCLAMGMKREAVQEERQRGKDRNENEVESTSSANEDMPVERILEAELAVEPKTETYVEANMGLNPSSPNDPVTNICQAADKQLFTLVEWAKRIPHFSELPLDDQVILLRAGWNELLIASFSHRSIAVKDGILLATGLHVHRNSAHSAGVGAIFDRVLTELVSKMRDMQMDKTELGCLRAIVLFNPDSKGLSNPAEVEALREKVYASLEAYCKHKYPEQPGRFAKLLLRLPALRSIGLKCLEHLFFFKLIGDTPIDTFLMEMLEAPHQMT
structure (smiles),measurement,setting,value
COc1cc([C@@H]2c3cc4c(cc3[C@H](O)[C@H]3COC(=O)[C@H]23)OCO4)cc(OC)c1OC,outcome,[1],inactive
same,outcome,[2],inactive
same,outcome,[3],inactive
same,outcome,[4],inactive
same,outcome,[5],inactive
same,outcome,[6],inactive
same,outcome,[7],inactive
same,AC50,[8],0.0273 µM (active)
same,outcome,[9],inactive
same,outcome,[10],inactive
same,outcome,[11],inactive
O=C[C@H](O)[C@@H](O)[C@H](O)[C@H](O)CO,outcome,[1],inactive
same,outcome,[2],inactive
same,outcome,[3],inactive
same,outcome,[12],inactive
same,outcome,[5],inactive
C=C1CC[C@@H]2[C@](C)(CO)[C@H](O)CC[C@@]2(C)[C@@H]1C/C=C1/C(=O)OC[C@H]1O,outcome,[1],inactive
same,outcome,[13],inactive
same,outcome,[4],inactive
same,outcome,[5],inactive
CC1C(=O)CC2C3(C)CCC2(C(C)C(=O)O)C(=O)C13 (stereo unspecified),outcome,[1],inactive
same,outcome,[2],inactive
same,outcome,[3],inactive
same,outcome,[4],inactive
same,outcome,[5],inactive
CCCCNC1CC(C)(C)NC(C)(C)C1,outcome,[1],inactive
same,outcome,[2],inactive
same,outcome,[3],inactive
same,outcome,[4],inactive
CCc1ccccc1CC,outcome,[1],inactive
same,outcome,[13],inactive
same,outcome,[3],inactive
same,outcome,[4],inactive
same,outcome,[5],inactive
same,outcome,[14],inactive
same,outcome,[15],inactive
same,outcome,[16],inactive
NS(=O)(=O)Cc1noc2ccccc12,outcome,[1],inactive
same,outcome,[13],inactive
same,outcome,[4],inactive
same,outcome,[5],inactive
NC(=O)c1ncn([C@@H]2O[C@H](CO)[C@@H](O)[C@H]2O)n1,AC50,[1],32.2 µM (active) and 20.3 µM (active)
same,AC50,[2],17 µM (active)
same,outcome,[3],inactive
same,AC50,[4],45.7 µM (active)
same,outcome,[4],inactive
same,AC50,[5],15.6 µM (active)
O=P(O)(O)OC(CO)CO,outcome,[1],inactive
same,outcome,[13],inactive
same,outcome,[3],inactive
same,outcome,[12],inactive
COc1c(N2C[C@@H]3CCCN[C@@H]3C2)c(F)cc2c(=O)c(C(=O)O)cn(C3CC3)c12,outcome,[1],inactive
same,outcome,[2],inactive
same,outcome,[4],inactive
same,outcome,[5],inactive
CC(C)(C)NCC(O)c1ccc(O)c(CO)c1 (stereo unspecified),outcome,[1],inactive
same,outcome,[2],inactive
same,outcome,[3],inactive
same,outcome,[4],inactive
same,outcome,[12],inactive
same,outcome,[5],inactive
O=C1CC2(CCCC2)CC(=O)N1CCNCC1COc2ccccc2O1 (stereo unspecified),outcome,[13],inactive
same,outcome,[2],inactive
same,outcome,[4],inactive
same,outcome,[12],inactive
same,outcome,[5],inactive
CN(C)C(=O)CNC(=O)Cc1ccccc1,outcome,[1],inactive
same,outcome,[13],inactive
same,outcome,[3],inactive
same,outcome,[4],inactive
same,outcome,[5],inactive
